Screens deposited in PubChem BioAssay by several laboratories.
sEH inhibitor: soluble epoxide hydrolase (human) inhibition; 91,000 compounds, 0.34% hits; P34913; inhibition, % at 2 µM; recombinant human sEH enzymatic activity assay; AID 707; in the data active = inhibition above about 80%
sEH activator: activators of human soluble epoxide hydrolase | purified human sEH enzymatic activity, activator screen | AID 717 | 91,000 compounds, 0.04% hits | activation, % at 2 µM; in the data active = activation above about 37%
CYP2C9 inh: human CYP2C9 inhibition; CYP2C9 Supersomes, luciferin-H conversion, luminescence; inhibition, % at 5 µM; 96,000 compounds, 20% hits; AID 777;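 active = blocking of liver enzyme CYP2C9 beyond about 50% at 5 µM, limit read from the data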
CYP2C19 inh: human CYP2C19 inhibition | AID 778 | P33261 | CYP2C19 Supersomes, luciferin-H EGE luminescence, 30 min | inhibition, % at 5 µM | 96,000 compounds, 21% hits;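 active = CYP2C19 inhibition above a set limit at 5 µM in the primary screen, cut at about 50% in these data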;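 also: plate controls were negative control wells for no effect and 2.5 mM tranylcypromine positive control for full effect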
Target sequence (P33261 whole entry, looked up): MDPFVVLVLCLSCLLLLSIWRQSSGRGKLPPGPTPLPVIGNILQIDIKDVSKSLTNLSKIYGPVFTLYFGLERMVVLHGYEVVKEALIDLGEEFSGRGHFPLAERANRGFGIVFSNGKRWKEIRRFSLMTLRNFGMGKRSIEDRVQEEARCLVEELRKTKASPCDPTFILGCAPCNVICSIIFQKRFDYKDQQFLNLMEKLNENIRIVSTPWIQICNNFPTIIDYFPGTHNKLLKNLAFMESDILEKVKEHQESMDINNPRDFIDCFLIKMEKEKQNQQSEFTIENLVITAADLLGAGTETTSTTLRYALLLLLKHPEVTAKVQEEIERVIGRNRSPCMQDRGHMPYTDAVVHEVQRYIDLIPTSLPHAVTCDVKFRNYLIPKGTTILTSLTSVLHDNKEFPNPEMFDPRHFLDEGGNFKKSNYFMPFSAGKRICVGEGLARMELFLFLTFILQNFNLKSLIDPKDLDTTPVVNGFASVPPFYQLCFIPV
CYP2C19 activ: increases human CYP2C19 enzyme activity; P33261; recombinant CYP2C19, luciferin-H EGE luminescence; hits give high values; 0 = fully inhibited enzyme, 1 = untreated enzyme; activation factor at 5 µM; 96,000 tested, under 10 active; AID 1025;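 active = activation factor of at least 2 at 5 µM in the primary screen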;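 also: 0 = wells with 2.5 mM tranylcypromine and 1 = vehicle-only wells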
CYP2C9 act: activators of human CYP2C9 | P11712 | recombinant CYP2C9, luciferin-H conversion, luminescence; hits give high values; factor 1 = untreated enzyme, 0 = blocked | activation factor at 5 µM | 96,000 compounds, 1.4% hits | AID 1024;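 active = activation factor of 2 or more for CYP2C9 at a 5 µM dose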;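 also: 0 = sulfaphenazole-blocked wells and 1 = vehicle-only wells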
Active calls of the source: *; / = not tested or not shown. Most compounds without a hit are left out; they make up all but 27% or so of the library.

SMILES | sEH inhibitor | sEH activator | CYP2C9 inh | CYP2C19 inh | CYP2C19 activ | CYP2C9 act
CCOc1ccc(C(=O)Nc2ccc(Cl)cn2)cc1Cl | 25.6 | -25.1 | 2.2 | 16.3 | 0.8 | 1
CN(CC(=O)N1CCN(c2ccccn2)CC1)S(=O)(=O)c1ccc2ccccc2c1 | 7.1 | -1.9 | -172.5 | 26.4 | 0.7 | 2.7*
COC(=O)c1ccc(N2CCN(S(=O)(=O)c3c(C)cc(C)cc3C)CC2)c([N+](=O)[O-])c1 | / | / | 12.6 | 6.5 | 0.9 | 0.9
Cc1ccc(F)cc1NC(=O)CCC(=O)c1cccs1 | 4.2 | -2.9 | 43.7 | 89.4* | 0.1 | 0.6
C/C(Sc1nnc(Cc2ccccc2)o1)=C(/O)c1ccccc1 | 3.9 | 0.1 | 67.5* | 61.4* | 0.4 | 0.3
O=C(COc1ccccc1)Nc1cccc2c1CCCC2 | 0.3 | 2.0 | -106.2 | 11.0 | 0.9 | 2.1*
CCOC(=O)COc1ccc2c(c1)C(=O)CC(C)(C)O2 | 8.2 | -6.6 | 13.4 | 13.4 | 0.9 | 0.9
Cc1cc(C)cc(N2C(=O)CC(Sc3nnnn3-c3ccccc3)C2=O)c1 (stereo not drawn) | -17.0 | 15.5 | -48.9 | 54.1* | 0.5 | 1.5
COc1cccc(/C=C/c2ccncc2)c1OC | -3.9 | 3.3 | 98.2* | 99.2* | 0 | 0
O=C(CC1=NC2(CCCC2)Cc2ccccc21)N1CCOCC1 | -5.7 | 6.3 | 18.8 | 17.5 | 0.8 | 0.8
CCOC(=O)C(Cc1ccc(NC(=O)/C(=C/c2ccc(OC(C)=O)cc2)NC(C)=O)cc1)N1C(=O)c2ccccc2C1=O (stereo not drawn) | 6.8 | -8.6 | 59.7* | 26.7 | 0.7 | 0.4
Cc1cc(C(=O)Nc2ccccc2C#N)n(-c2ccccc2)n1 | 4.8 | -4.8 | 57.0* | 40.8 | 0.6 | 0.4
Cc1noc(C)c1S(=O)(=O)N1CCCCC1 | -13.7 | 10.3 | 31.6 | 11.8 | 0.9 | 0.7
Cc1nnc(C)c2c(C)n(C(c3ccccc3)c3ccccc3)c(C)c12 | -10.1 | 8.6 | 56.0* | 40.7 | 0.6 | 0.4
COC(=O)c1ccc(S(=O)(=O)NCCSc2nnc3c4ccccc4n(C)c3n2)cc1 | / | / | 94.6* | 67.6* | 0.3 | 0.1
COc1ccccc1NC(=O)CCSc1nnnn1C | 0.9 | -1.0 | -3.4 | 7.2 | 0.9 | 1
CCn1cc(S(=O)(=O)CC(=O)Nc2ccc(OC)cc2)c2ccccc21 | / | / | 47.8 | 56.1* | 0.4 | 0.5
CCCc1cc2c(cc1NC(=O)c1ccccc1C)OCO2 | -19.3 | 20.2 | 28.5 | 95.2* | 0 | 0.7
O=C(N/N=C/c1cccc(Oc2ccccc2)c1)c1ccccc1Br | 31.8 | -30.2 | 62.6* | 30.0 | 0.7 | 0.4
COc1ccccc1S(=O)(=O)Cc1ccc(C(=O)NCc2ccc3c(c2)OCO3)o1 | 1.7 | 0.5 | 74.6* | 61.0* | 0.4 | 0.3
O=C(c1cccc(Cl)c1)N1CCN(C2CCCCCC2)CC1 | 1.2 | -1.3 | 8.9 | 19.0 | 0.8 | 0.9
CS(=O)(=O)N(CC(=O)NCc1ccc2c(c1)OCO2)Cc1ccc(Cl)cc1 | 23.1 | -19.2 | 81.2* | 78.8* | 0.2 | 0.2
Cc1ccc(-c2onc3ccc(C=O)cc23)cc1 | -0.8 | -0.3 | 24.9 | 25.3 | 0.7 | 0.8
COc1ccc(NC(=O)C2CCCN(S(=O)(=O)c3cnc[nH]3)C2)cc1 (stereo not drawn) | / | / | 61.9* | 37.1 | 0.6 | 0.4
CCc1ccc(OCc2nc(-c3ccccn3)no2)c(Br)c1 | 6.8 | -5.4 | 73.9* | 94.8* | 0.1 | 0.3
SMILES | sEH inhibitor | sEH activator | CYP2C9 inh | CYP2C19 inh | CYP2C19 activ | CYP2C9 act
Cc1c(C(=O)O)sc2nc3n(c(=O)c12)CCC(C)CC3 (stereo not drawn) | -5.1 | 5.7 | / | / | / | /
CCOC(=O)CNC(=O)CSc1nc2sc(C)c(C)c2c(=O)n1C | -2.4 | 3.6 | 50.4* | 70.5* | 0.3 | 0.5
Cc1ccc(-c2cccc(NC(=O)C3C4C=CC(C4)C3C(=O)O)c2)o1 (stereo not drawn) | 9.1 | -6.9 | 2.2 | -3.4 | 1 | 1
Cc1ccc(OCC(=O)NNC(=O)c2cccnc2)cc1 | 1.2 | 1.1 | -17.8 | -16.6 | 1.2 | 1.2
Cc1ccc(CN2CCN(C(=O)c3ccco3)CC2)cc1 | -3.3 | 3.3 | / | / | / | /
O=C(CSc1nnc(CCc2nc3ccccc3[nH]2)n1-c1ccccc1)NCc1ccccc1 | 5.2 | -6.9 | / | / | / | /
CC(C(=O)OCC(=O)Nc1ncc(Cl)cc1Cl)N1C(=O)c2ccccc2C1=O (stereo not drawn) | 0.2 | -1.4 | 5.0 | 9.2 | 0.9 | 0.9
COc1cccc(C(=O)CSc2nnc(CNS(=O)(=O)c3ccc(C)cc3)n2C)c1 | -12.1 | 11.5 | 2.2 | -1.5 | 1 | 1
N#Cc1cccc(-c2nnc(SCc3ccccc3C#N)o2)c1 | / | / | -14.3 | 27.3 | 0.7 | 1.1
COc1ccc(C2=NOC3(CC(=O)N(c4ccc(C)cc4)C3=O)C2)c(OC)c1 (stereo not drawn) | -4.8 | 6.1 | 2.4 | -6.2 | 1.1 | 1
O=C(O)Cn1cc(C(=O)c2ccco2)c2ccccc21 | / | / | -5.1 | -7.3 | 1.1 | 1.1
